For some assays here: Results with a measured potency or affinity are listed apart.

Set-up in all cases: scale not given: direction of the effect not stated beside the values
For experiment [1], the target named is Protein translocase subunit SecA (Escherichia coli (strain K12)) (UniProt P10408). The experiment in a line: Assay to Identify E. coli SecA ATPase Inhibitors. The class given is functional. To be noted: 30 µM.
The target of experiment [2] is T1, Ubiquitin-activating enzyme e1, putative (Leishmania donovani (strain BPK282A1)) (UniProt E9BSI1).
T1 sequence (whole entry): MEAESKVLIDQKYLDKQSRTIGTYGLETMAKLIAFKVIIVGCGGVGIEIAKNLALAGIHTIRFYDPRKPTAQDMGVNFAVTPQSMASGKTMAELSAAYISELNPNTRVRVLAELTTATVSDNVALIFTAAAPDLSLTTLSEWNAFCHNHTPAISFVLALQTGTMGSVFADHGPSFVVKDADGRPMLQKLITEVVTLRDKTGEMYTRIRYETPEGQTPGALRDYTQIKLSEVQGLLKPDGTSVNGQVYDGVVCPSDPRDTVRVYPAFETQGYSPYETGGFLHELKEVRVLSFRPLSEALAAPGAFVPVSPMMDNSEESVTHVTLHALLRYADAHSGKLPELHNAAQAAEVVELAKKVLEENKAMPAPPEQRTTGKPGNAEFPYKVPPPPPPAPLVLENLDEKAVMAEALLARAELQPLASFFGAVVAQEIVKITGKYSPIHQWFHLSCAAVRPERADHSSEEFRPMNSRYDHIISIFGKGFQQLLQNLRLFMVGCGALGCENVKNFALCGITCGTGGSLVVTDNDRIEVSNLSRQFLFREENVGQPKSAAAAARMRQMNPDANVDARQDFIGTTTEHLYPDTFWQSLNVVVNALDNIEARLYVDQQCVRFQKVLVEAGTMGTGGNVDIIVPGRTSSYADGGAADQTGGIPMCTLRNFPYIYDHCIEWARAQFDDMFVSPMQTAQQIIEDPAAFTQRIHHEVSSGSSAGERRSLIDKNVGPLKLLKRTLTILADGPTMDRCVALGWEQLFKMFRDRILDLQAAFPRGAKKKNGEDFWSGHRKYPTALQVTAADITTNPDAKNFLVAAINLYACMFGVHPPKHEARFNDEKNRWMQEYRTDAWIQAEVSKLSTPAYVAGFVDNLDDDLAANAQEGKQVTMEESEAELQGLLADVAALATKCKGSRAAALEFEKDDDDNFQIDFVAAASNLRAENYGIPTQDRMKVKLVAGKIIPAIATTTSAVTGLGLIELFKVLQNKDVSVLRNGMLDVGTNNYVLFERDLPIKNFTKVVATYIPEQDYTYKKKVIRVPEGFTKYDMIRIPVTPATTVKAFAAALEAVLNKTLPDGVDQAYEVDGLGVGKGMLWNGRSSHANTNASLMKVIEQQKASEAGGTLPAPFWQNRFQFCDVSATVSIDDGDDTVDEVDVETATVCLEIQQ
The experiment in a line: Leishmania donovani Ubiquitin Activating Enzyme (LdE1). It is filed as functional. Conditions: 30 µM.

Experiment [3] has as its target Sialic acid-binding Ig-like lectin 9 (Homo sapiens) (UniProt Q9Y336). The experiment in a line: Hs-Siglec9 ALPHAscreen SOP 20170721. To be noted: 10 µM. On the technique in general: Alpha assays give light when donor and acceptor beads are brought close together.
A further experiment has as its system Trypanosoma cruzi. Put plainly: Trypanosoma cruzi phosphomannomutase and mannose-1-phosphate guanylyltransferase assay. It is filed as functional. Conditions: 10 µM.
Experiment [4] deals with T2, Arginase-2, mitochondrial (Homo sapiens) (UniProt P78540).
T2 sequence (whole entry): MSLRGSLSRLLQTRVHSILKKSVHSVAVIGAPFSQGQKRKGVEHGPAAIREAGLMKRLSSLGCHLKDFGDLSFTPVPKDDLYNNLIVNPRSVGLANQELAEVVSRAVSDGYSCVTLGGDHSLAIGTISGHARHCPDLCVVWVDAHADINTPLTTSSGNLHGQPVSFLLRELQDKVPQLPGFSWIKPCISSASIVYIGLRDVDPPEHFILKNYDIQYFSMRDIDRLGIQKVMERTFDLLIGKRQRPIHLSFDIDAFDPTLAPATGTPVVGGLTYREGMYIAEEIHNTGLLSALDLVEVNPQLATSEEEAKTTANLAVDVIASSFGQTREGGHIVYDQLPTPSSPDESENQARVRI
Put plainly: in vitro enzyme assay to detect the production of urea directly proportional to the activity of Arginase II. Also: in the data most compounds retested in dose-response had high values. The class given is functional. To be noted: 33.3 µM.

Experiment [5] has as its target T3, Proteasome subunit beta (Trypanosoma cruzi) (UniProt O96673).
T3 sequence (whole entry): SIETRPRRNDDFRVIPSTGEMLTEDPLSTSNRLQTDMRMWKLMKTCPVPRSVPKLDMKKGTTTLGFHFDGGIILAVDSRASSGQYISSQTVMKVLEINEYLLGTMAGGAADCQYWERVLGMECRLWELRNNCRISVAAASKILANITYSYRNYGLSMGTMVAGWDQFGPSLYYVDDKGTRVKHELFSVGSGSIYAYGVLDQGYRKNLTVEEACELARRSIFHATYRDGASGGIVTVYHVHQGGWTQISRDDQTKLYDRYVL
Put plainly: Trypanosoma cruzi proteasome chymotrypsin-like activity (TcProtChymo) assay. Also: in the data most compounds retested in dose-response had high values. The class given is functional. Conditions: 9.37 µM.

The next experiment is filed under the species Homo sapiens. Put plainly: To identify inhibition of the IFN signalling (Jak-Stat) pathway via expression of an eGFP reporter gene under the control of an IFN-stimulated response element (ISRE) containing MxA promoter. It is filed as functional. Conditions: 30 µM. In general terms: Reporter assays use an easily measured gene product as a stand-in for the process of interest.

Experiment [6] addresses T4, Tyrosyl-tRNA synthetase, putative (Trypanosoma cruzi (strain CL Brener)) (UniProt Q4DSP6).
T4 sequence (whole entry): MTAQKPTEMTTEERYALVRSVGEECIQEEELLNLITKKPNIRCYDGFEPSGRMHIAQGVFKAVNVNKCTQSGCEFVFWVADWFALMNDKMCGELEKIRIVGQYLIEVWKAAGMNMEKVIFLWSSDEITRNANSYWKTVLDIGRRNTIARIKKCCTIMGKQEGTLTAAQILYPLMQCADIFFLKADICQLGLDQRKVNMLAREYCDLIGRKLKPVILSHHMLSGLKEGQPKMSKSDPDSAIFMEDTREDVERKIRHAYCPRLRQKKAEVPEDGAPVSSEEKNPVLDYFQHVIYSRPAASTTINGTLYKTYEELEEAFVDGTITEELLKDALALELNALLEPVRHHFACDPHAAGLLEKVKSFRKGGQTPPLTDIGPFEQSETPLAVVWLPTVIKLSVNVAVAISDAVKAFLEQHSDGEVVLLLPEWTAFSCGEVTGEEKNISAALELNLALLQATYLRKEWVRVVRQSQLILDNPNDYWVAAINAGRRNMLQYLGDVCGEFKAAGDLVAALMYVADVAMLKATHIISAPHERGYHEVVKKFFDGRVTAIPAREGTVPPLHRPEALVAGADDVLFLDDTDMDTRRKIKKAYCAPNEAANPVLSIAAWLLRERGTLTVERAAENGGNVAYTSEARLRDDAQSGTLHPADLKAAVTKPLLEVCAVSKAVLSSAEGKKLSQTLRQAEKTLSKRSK
Put plainly: Trypanosoma cruzi tyrosyl tRNA synthetase (TcYRS) _High Tyrosine SOP. Also: in the data most compounds retested in dose-response had high values. The class given is functional. Conditions: 30 µM.

The target in experiment [7] is T4, Tyrosyl-tRNA synthetase, putative (Trypanosoma cruzi (strain CL Brener)). The experiment in a line: Trypanosoma cruzi tyrosyl tRNA synthetase (TcYRS) SOP. It is filed as functional. Conditions: 30 µM.
In experiment [8] the target is Chromo domain-containing protein 1 (Saccharomyces cerevisiae (strain ATCC 204508 / S288c) (Baker's yeast)) (UniProt P32657). Put plainly: ScCHD-1 Enzyme Inhibition Assay. Also: in the data most compounds retested in dose-response had high values. The class given is functional. Conditions: 30 µM.
Sequence of Chromo domain-containing protein 1 (Saccharomyces cerevisiae (strain ATCC 204508 / S288c) (Baker's yeast)) (P32657 whole entry, the tested form may be a part): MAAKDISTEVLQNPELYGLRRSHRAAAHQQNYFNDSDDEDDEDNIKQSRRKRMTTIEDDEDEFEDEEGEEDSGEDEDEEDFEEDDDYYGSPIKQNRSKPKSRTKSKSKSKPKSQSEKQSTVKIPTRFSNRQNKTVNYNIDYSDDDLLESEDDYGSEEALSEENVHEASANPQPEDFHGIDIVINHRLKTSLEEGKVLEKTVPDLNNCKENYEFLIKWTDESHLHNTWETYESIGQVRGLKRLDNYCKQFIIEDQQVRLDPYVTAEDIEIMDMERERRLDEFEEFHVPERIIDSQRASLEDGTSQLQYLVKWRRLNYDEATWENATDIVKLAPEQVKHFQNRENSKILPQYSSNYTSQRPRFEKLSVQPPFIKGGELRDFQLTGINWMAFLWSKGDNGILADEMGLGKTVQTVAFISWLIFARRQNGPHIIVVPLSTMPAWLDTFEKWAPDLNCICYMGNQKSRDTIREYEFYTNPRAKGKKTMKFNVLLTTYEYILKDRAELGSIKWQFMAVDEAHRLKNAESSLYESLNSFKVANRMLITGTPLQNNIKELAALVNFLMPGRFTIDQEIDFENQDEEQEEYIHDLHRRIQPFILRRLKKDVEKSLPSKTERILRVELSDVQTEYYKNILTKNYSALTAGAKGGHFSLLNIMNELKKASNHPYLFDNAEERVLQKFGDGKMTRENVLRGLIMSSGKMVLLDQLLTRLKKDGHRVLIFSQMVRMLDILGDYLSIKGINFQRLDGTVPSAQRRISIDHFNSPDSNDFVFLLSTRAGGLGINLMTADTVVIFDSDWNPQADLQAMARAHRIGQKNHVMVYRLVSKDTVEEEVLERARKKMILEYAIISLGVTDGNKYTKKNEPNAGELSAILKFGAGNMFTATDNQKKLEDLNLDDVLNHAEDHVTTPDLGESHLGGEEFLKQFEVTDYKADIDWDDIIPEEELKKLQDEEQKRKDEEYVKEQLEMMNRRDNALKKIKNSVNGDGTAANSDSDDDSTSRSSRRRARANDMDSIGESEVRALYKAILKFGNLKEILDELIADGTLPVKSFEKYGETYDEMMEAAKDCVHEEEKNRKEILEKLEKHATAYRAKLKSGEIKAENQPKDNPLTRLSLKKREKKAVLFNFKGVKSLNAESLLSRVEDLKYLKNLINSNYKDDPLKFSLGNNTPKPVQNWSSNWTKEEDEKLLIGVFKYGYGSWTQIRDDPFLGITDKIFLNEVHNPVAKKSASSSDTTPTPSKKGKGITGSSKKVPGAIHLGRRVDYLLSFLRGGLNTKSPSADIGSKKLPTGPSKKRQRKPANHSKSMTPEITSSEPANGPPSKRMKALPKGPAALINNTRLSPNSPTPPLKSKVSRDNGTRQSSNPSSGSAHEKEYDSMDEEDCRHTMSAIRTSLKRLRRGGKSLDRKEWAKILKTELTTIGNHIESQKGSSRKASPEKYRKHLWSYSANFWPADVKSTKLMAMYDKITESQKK

Sequence of Sialic acid-binding Ig-like lectin 9 (Homo sapiens) (Q9Y336 whole entry): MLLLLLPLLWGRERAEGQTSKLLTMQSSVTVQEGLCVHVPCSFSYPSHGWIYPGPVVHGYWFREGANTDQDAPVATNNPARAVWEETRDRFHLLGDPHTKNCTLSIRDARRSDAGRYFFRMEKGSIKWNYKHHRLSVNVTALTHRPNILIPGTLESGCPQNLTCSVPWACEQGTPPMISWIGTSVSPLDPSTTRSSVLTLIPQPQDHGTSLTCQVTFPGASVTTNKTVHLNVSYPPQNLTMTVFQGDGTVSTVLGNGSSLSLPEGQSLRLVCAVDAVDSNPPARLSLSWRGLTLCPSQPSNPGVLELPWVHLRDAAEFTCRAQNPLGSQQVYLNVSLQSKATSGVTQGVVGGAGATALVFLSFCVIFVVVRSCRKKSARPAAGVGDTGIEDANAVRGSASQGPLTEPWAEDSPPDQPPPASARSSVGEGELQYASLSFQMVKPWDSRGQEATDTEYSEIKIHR
Sequence of Protein translocase subunit SecA (Escherichia coli (strain K12)) (P10408 whole entry): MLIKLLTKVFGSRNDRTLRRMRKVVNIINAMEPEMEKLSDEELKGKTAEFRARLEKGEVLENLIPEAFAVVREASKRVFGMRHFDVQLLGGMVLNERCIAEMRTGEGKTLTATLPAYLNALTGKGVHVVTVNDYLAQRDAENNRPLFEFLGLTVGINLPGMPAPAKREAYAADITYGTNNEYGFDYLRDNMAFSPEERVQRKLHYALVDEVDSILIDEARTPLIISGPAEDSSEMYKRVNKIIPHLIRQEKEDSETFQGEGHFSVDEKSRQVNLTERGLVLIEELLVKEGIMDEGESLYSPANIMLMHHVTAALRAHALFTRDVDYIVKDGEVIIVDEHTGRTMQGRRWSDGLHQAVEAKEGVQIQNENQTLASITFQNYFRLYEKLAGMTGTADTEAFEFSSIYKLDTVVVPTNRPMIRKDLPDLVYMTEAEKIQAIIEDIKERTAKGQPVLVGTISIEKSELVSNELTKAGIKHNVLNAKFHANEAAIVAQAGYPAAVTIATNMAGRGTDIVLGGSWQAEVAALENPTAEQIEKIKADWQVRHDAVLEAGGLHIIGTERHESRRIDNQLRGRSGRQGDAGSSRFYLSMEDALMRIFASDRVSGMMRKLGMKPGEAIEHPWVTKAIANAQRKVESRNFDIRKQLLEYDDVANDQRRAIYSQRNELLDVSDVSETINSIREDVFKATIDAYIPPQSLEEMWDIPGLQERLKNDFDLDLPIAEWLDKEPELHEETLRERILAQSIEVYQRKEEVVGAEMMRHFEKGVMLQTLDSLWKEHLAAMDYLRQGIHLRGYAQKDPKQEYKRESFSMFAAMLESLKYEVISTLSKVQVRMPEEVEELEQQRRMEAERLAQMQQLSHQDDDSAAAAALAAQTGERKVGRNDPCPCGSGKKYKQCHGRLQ

Regarding `CCn1ccnc1CN1CCC(CCC(=O)Nc2ccccc2Cl)CC1`, the Percent Effect was -1.09% in experiment [1]; 5.41% in experiment [2]; 7.23% in [3]; 6.89% with Trypanosoma cruzi; 12.2% in [4]; -1.37% in [5]. The Percent Effect in the experiment listed under Homo sapiens was found to be 10.8%; in experiment [6] it was 1.6%; in experiment [7], 7.32%; in [8], 83.4%.

As to `COCCN(C)C[C@@H]1CCC[C@@H]2CN(c3cc(OC)ncn3)C[C@@H]21`, the Percent Effect is -6.04% in experiment [1]; 3.9% in [2]; -3.68% in experiment [3]; -1.27% in the experiment on Trypanosoma cruzi; -5.26% in experiment [4]; 13.9% in experiment [5]. The Percent Effect in the experiment listed under Homo sapiens worked out at 11.6%; in experiment [6], 7.89%; in experiment [7], 7.69%; in [8] it was 0.558%.

With `COc1cccc2c1OCC(C(=O)N1CCN(S(C)(=O)=O)CC1)C2` (stereo not given), the Percent Effect in experiment [1] was -5.76%; in [2], 16.2%; in experiment [3] it was 16.9%; in the experiment with Trypanosoma cruzi, 6.69%; in [4], 11.5%; in [5] it was 9.25%. Moreover, the Percent Effect in the experiment listed under Homo sapiens is 11.4%; in experiment [6], 7.98%; in experiment [7], 17.1%; in experiment [8], -8.92%.

For `COc1ccc(C(C)NC(=O)Cn2ccc(=O)n(C)c2=O)cc1OC` (stereo not given), the Percent Effect in [1] was -2.49%; in [2], 7.79%; in experiment [3], 11%; in the experiment on Trypanosoma cruzi, -2.8%; in experiment [4], 3.48%; in experiment [5], 9.65%. Further, the Percent Effect in the experiment filed under Homo sapiens was 17.1%; in experiment [6] it was 8.82%; in experiment [7] it was 18.8%; in experiment [8] it was -4.91%.

Turning to `CC(=O)N1CCOC2(CCN(C(=O)c3cnoc3C)CC2)C1`, the Percent Effect in [1] is -3.9%; in experiment [2], -1.3%; in [3], 2.36%; in the experiment on Trypanosoma cruzi, 0.682%; in experiment [4], -0.405%; in experiment [5], 0.441%. Also, the Percent Effect in the experiment listed under Homo sapiens is -5.16%; in experiment [6], 2.63%; in [7], 5.13%; in [8], 2.4%.

Take `CCn1nc2c(cc1=O)CN(CC(=O)Nc1nc(C)c(C)s1)CC2`: the Percent Effect in experiment [1] is -0.874%; in experiment [2] it was 0%; in [3] it was 5.55%; in the experiment on Trypanosoma cruzi, -9.7%; in experiment [4], 1.84%; in [5], 13.3%. Besides, the Percent Effect in the experiment filed under Homo sapiens is 14.5%; in experiment [6], 4.9%; in [7], 9.41%; in experiment [8], -8.07%.

In the case of `Cc1nn(-c2ccccc2)cc1C(=O)N1CCCC(n2cccn2)C1` (stereo not given), the Percent Effect was -2.22% in experiment [1]; 13.3% in [2]; 4.19% in experiment [3]; 1% in the experiment on Trypanosoma cruzi; 7.09% in experiment [4]; 9.07% in [5]. Further, the Percent Effect in the experiment filed under Homo sapiens is -2.62%; in experiment [6], 4.74%; in [7], 12.8%; in experiment [8], -12.7%.

Turning to `CCn1ccnc1CNCC1CCCN1c1cccnn1` (stereo not given), the Percent Effect was -4.44% in [1]; 2.67% in experiment [2]; 5.47% in [3]; 0.803% with Trypanosoma cruzi; 0.444% in experiment [4]; 1.78% in experiment [5]. The Percent Effect in the experiment filed under Homo sapiens was 9.51%; in [6], 6.84%; in experiment [7], 12.8%; in experiment [8], -8.32%.

Regarding `CCc1ccc(S(=O)(=O)N2CCC3(CC(C(=O)NC)=NO3)C2)cc1` (stereo not given), the Percent Effect in [1] is -3.25%; in experiment [2] it was 1.3%; in [3], 3.29%; in the experiment with Trypanosoma cruzi, 5.36%; in experiment [4], -4.05%; in experiment [5] it was 4.68%. For the same compound, the Percent Effect in the experiment filed under Homo sapiens is -7.8%; in [6], 1.58%; in experiment [7], 5.13%; in experiment [8], 0.139%.

`Cc1ccc2c(n1)N(Cc1cccnc1)CCN(C(=O)C1CCC1)C2`: the Percent Effect in [1] was -1.28%; in experiment [2], 6.49%; in experiment [3], -4.98%; in the experiment on Trypanosoma cruzi it was -4.77%; in [4] it was 7.29%; in experiment [5], 11.4%. For the same compound, the Percent Effect in the experiment filed under Homo sapiens was 16.9%; in experiment [6], 4.74%; in [7], 7.69%; in [8] it was -6.47%.

Consider `CC(C)(O)CN1CCN(C(=O)c2cc(Cl)cc3cccnc23)CC1`, for which the Percent Effect in experiment [1] was -3.15%; in [2] it was -5.13%; in experiment [3], 5.39%; in the experiment with Trypanosoma cruzi it was 2.54%; in [4], 6.15%; in experiment [5], 9.13%. The Percent Effect in the experiment filed under Homo sapiens was -3.27%; in [6], 2.39%; in experiment [7] it was 1.21%; in [8] it was -5.6%.

The values are drawn from ChEMBL document CHEMBL3988442, “University of Dundee, Small-Polar-MMV Screening Library” (2021).
